The structures appear in SMILES notation. Screen size: about 63,000 compounds; about 1,100 (1.7%) were called active. The sample holds actives, similar compounds and a random draw of the others, so the mix is not that of the screen. Cut-off read from the data, not from the text of the source: active = cytotoxicity above about 50%; inactive = the rest. Measured potencies and affinities stand elsewhere.

A short description of this test: cytotoxicity in HPDE-C7 cells, cell-based, fluorescence, HTS (AID 430).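 Note: cells exposed to compound for 48 hours before viability readout; 0% = vehicle and 100% = reference cytotoxic drug.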 The settings on record: HPDE-C7 pancreatic duct cells viability, at 10 µM, stronger effect = higher value.
Turning to `Nc1c(C(=O)NC2CCCC2)c2nc3ccccc3nc2n1N`, the cytotoxicity was 11.6% (inactive).

For `CCCCOC(=O)n1c(=O)oc2cc(S(=O)(=O)N3CCCCC3)ccc21`, the cytotoxicity is 4.7% (inactive).

Turning to `CCC(C)(C)n1nnnc1C(c1cc2cc(OC)c(OC)cc2[nH]c1=O)N1CCc2ccccc21` (stereo not given), the cytotoxicity was 11.4% (inactive).

As for `Cc1ccc(-n2ncc(C(=O)N3CCc4ccccc4C3)c2NC(=O)c2ccco2)cc1C`, the cytotoxicity is 71.2% (active).

Take `CCC(=O)Nc1ccc(S(=O)(=O)Nc2cccc(C)c2)cc1OC`: the cytotoxicity was 3.2% (inactive).

Consider `O=c1[nH]cnc2c1oc1ccccc12`, for which the cytotoxicity is 1.3% (inactive).

Turning to `COc1cccc(-c2nn3c(-c4ccco4)nnc3s2)c1`, the cytotoxicity is -0.7% (inactive).

With `COc1ccc(S(=O)(=O)n2nc(OC(=O)c3c(-c4ccccc4Cl)noc3C)cc2N)cc1`, the cytotoxicity is 63.1% (active).

Turning to `CC(=O)N1c2ccccc2N(Cc2ccc(C)cc2C)C(=O)C1(C)C`, the cytotoxicity is 58.4% (active).

As for `COc1ccc(CCNC(=O)c2cc3ccccn3n2)c(OC)c1OC`, the cytotoxicity is -7% (inactive).

Regarding `CCOC(=O)CN(C(=O)CSc1nnc(-c2ccncc2)n1CCCN(C)C)c1ccccc1`, the cytotoxicity was -4.8% (inactive).

For the compound `CCn1c2ccccc2c2cc(C3C(C#N)=C(N)OC4=C3C(=O)CC(C)(C)C4)ccc21` (stereo not given), the cytotoxicity was -26.8% (inactive).

For `COc1ccc(C)cc1NC(=O)c1nnn(Cc2cc(C)ccc2C)c1N`, the cytotoxicity was 7.5% (inactive).

For the compound `COc1ccc(/C(O)=C2\C(=O)C(=O)N(c3cc(C)on3)C2c2ccccc2OC)cc1` (stereo not given), the cytotoxicity was -1.9% (inactive).

Regarding `Cn1c(SC2=CS(=O)(=O)c3ccccc32)nc2ccccc21`, the cytotoxicity was 49.6% (inactive).

In the case of `COc1ccc(N2C(=O)CCC(C(=O)c3ccccc3)=C2C)cc1`, the cytotoxicity was -2.2% (inactive).

On to `Cn1cccc1C(=O)OCc1cc(Cl)cc2c1OCOC2`, for which the cytotoxicity was 1.1% (inactive).

With `CCOC(=O)c1cc(C)n(CCc2ccccc2)c1C`, the cytotoxicity is -7.6% (inactive).

For `COc1ccc(NC(=O)c2cc3n(n2)C(C(F)(F)F)CC(c2ccc4c(c2)OCO4)N3)cc1OC` (stereo not given), the cytotoxicity is 63.9% (active).

Consider `COc1cccc(CN(Cc2cccnc2)S(=O)(=O)c2ccc(-n3cnnn3)c(C)c2)c1`, for which the cytotoxicity was 4.5% (inactive).

Consider `O=C(CSc1nnc(-c2cnccn2)n1Cc1ccco1)c1ccccc1`, for which the cytotoxicity was -4.8% (inactive).

On to `CC1=C(C(=O)Nc2ccccc2)C(c2ccco2)C(C#N)=C(SCC(=O)OC(C)C)N1` (stereo not given), for which the cytotoxicity is 42.1% (inactive).

As for `N#C/C(=C\c1ccco1)Sc1nc2ccccc2s1`, the cytotoxicity was 54.9% (active).

Take `CCOC(=O)c1c(C)nn(Cc2ccccc2)c1N`: the cytotoxicity was -1.6% (inactive).

Regarding `CCCN(CCC)S(=O)(=O)c1ccc(C(=O)Nc2nnc(-c3cccc(OC)c3)o2)cc1`, the cytotoxicity is 66.4% (active).

`Cc1ccc(Cl)cc1N1CCN(C(=O)c2cc3c(=O)n(C)c4ccccc4c3n2C)CC1`: the cytotoxicity was 59.5% (active).

With `COc1ccc(Cl)c(Cn2c(NCC(C)O)nc3c2c(=O)n(C)c(=O)n3C)c1` (stereo not given), the cytotoxicity is -9.9% (inactive).

For the compound `Cc1c(-c2nc(N)nc(Nc3ccc(F)cc3)n2)oc2ccccc12`, the cytotoxicity is 6.3% (inactive).

For the compound `Cc1cc(C)nc(SCC(=O)c2ccc(O)cc2O)n1`, the cytotoxicity is -21% (inactive).

Turning to `CCN(CC)CCN1C(=O)C(=O)/C(=C(/O)c2cnn(-c3ccccc3)c2C)C1c1cccnc1` (stereo not given), the cytotoxicity was 0.2% (inactive).

As to `c1ccc(Cc2nnc3sc(Nc4ccccc4)nn23)cc1`, the cytotoxicity is 3% (inactive).

Turning to `CC1=CC(C)(C)N2C(=O)C3(C(C#N)=C(N)Oc4cc(C)oc(=O)c43)c3cccc1c32` (stereo not given), the cytotoxicity is 1.3% (inactive).

As for `COCCN1C(=O)C(=O)/C(=C(/O)c2ccc(OC(C)C)cc2)C1c1cccnc1` (stereo not given), the cytotoxicity is -2.7% (inactive).

Regarding `CS(=O)(=O)N1CCc2cc(C(=O)O)ccc21`, the cytotoxicity was -2.9% (inactive).

As for `Cc1nc(NC(=O)c2cc3c(s2)CCCCC3)sc1C(=O)N(C)C`, the cytotoxicity is -7% (inactive).

As to `COc1ccccc1S(=O)(=O)Cc1ccc(C(=O)N2CCN(c3ccccc3)CC2)o1`, the cytotoxicity is -24.2% (inactive).

Turning to `O=C(CC1COc2ccccc2O1)NC1CCCCC1` (stereo not given), the cytotoxicity is -3.9% (inactive).

`COCCn1c(C)cc(C(=O)COC(=O)CCc2ccc(S(=O)(=O)N3CCOCC3)cc2)c1C`: the cytotoxicity was -9.3% (inactive).

Consider `CCOC(=O)c1c(-c2cccs2)csc1NC(=O)CCCC(=O)O`, for which the cytotoxicity was 8.6% (inactive).

In the case of `O=C(Nc1ccc2nc(-c3ccco3)[nH]c2c1)c1cccs1`, the cytotoxicity is 8% (inactive).

Regarding `COc1cccc(CNC(=O)C2CCN(S(=O)(=O)c3ccc4c(c3)CCC(=O)N4)CC2)c1`, the cytotoxicity is -2.9% (inactive).

As to `CCOc1cc(C#N)c(NC(=O)c2cccnc2)cc1OCC`, the cytotoxicity was 51.5% (active).

Consider `Cn1c(O)c(C=NC(CC(N)=O)C(=O)O)c(=O)n(C)c1=O` (stereo not given), for which the cytotoxicity was -3.1% (inactive).

Regarding `O=C(c1cc(F)c(F)cc1Cl)N1CCCCC1`, the cytotoxicity is -3% (inactive).

In the case of `Cc1cc(Nc2nc3c(c(=O)n(C)c(=O)n3C)n2C)n(-c2ccccc2)n1`, the cytotoxicity was -9% (inactive).

In the case of `CCNC(=O)c1cc2c(=O)n3cccc(C)c3nc2n1C`, the cytotoxicity is -0.7% (inactive).

`Cc1c(NC(=O)Nc2cccc(Cl)c2)c(=O)n(-c2ccccc2)n1C`: the cytotoxicity is -2.1% (inactive).

For the compound `CCOC(=O)Cn1c(-c2nonc2NC(=O)c2ccccc2F)nc2ccccc21`, the cytotoxicity was 41.5% (inactive).

Regarding `O=C(Oc1ccc2c(c1)OCO2)c1ccncc1`, the cytotoxicity is 10.6% (inactive).

Regarding `COC(=O)CSC1=C(C#N)C(c2ccccc2)CC(=O)N1` (stereo not given), the cytotoxicity is -10% (inactive).

Regarding `COc1cc(NCCCC(C)N)c2ncccc2c1` (stereo not given), the cytotoxicity was -12.1% (inactive).

As for `Cc1ccccc1NC(=O)CSc1nc2c(c(-c3ccco3)c1C#N)CCCC2`, the cytotoxicity is -20.7% (inactive).

On to `Cc1cnc(NC(=O)CCCSc2nc3ccccc3s2)s1`, for which the cytotoxicity was -1.8% (inactive).

In the case of `COc1ccc(CCNC(=O)CN(C2CCCCC2)S(C)(=O)=O)cc1OC`, the cytotoxicity was -1% (inactive).

With `COc1cccc(CNC(=O)c2cc3oc4ccccc4c3n2C)c1OC`, the cytotoxicity was 53.5% (active).

`CCCCOc1ccc(C(=O)N2CCCCCC2)cc1`: the cytotoxicity is -14.5% (inactive).

Take `NC(=O)c1cc2ccc(O)cc2oc1=NCc1ccccc1`: the cytotoxicity is -0.1% (inactive).

`Cc1csc(NC(=O)c2c(O)c3cccc4c3n(c2=O)CCC4)n1`: the cytotoxicity is -11.1% (inactive).

Turning to `CCCCCCc1cc2cc(-c3nnc(-c4ccccc4O)o3)c(=O)oc2cc1O`, the cytotoxicity was 62.7% (active).

Take `O=C(Nc1ccc(N2CCN(C(=O)c3ccccc3)CC2)cc1)c1ccc(Br)o1`: the cytotoxicity is -3.2% (inactive).

Turning to `O=C(CSc1nc(O)cc(=O)[nH]1)N1CCCc2ccccc21`, the cytotoxicity was 2.5% (inactive).

For the compound `NC1=NC2(CCCCC2)n2c(nc3ccccc32)N1`, the cytotoxicity is 11.9% (inactive).

In the case of `CCOc1ccc(-c2nnc(SCC(=O)N(CC)CC)n2N)cc1`, the cytotoxicity is -5.3% (inactive).

`Cc1cc(=O)[nH]c(-n2nc(C)cc2C)n1`: the cytotoxicity is -1.2% (inactive).

For `O=C(OCC(=O)N1CCN(C(=O)c2ccco2)CC1)c1ccccc1C(=O)c1ccc(Cl)cc1`, the cytotoxicity is -5% (inactive).

Source of the values: PubChem BioAssay AID430 (Sanford-Burnham Center for Chemical Genomics, 2006).
